Data reported in paper PMC5700166.

Experiments:
Experiment in all cases: protein-binding microarray (PBM); PBM: ~300 nM protein, 6 mM HEPES pH 7.8, 80 mM KCl, 0.5 mM EDTA, 0.5 mM EGTA, 6% glycerol, 35 ng/ul poly-dIdC, 1% milk, 1 h, room temperature; Ap Aiptasia and Nv Nematostella (sea anemones) / Co Capsaspora / Aq Amphimedon (sponge) / Dm Drosophila / Hu human; RHD is the Rel homology domain; high values mean tight binding
Conditions in all cases: dsDNA, one strand shown
[1] = molecular target: T1, GST-Ap-NF-kB RHD (Exaiptasia pallida (Aiptasia), UniProt A0A913YAJ5 2-422)
T1 sequence: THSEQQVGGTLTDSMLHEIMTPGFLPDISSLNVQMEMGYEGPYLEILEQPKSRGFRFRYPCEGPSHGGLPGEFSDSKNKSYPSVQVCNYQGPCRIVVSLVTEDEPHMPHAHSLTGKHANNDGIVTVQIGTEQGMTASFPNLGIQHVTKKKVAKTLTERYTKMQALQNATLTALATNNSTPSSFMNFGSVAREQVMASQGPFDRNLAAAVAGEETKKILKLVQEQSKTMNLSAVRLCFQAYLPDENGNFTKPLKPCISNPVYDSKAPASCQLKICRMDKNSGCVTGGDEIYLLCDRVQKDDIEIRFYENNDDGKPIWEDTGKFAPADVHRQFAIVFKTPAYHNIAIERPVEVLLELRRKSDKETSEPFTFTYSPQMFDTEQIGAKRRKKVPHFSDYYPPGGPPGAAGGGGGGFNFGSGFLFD

[2] = molecular target: T2, GST-Nv-NF-kB (Cys allele) (Nematostella vectensis, UniProt E5G601 2-411)
T2 sequence: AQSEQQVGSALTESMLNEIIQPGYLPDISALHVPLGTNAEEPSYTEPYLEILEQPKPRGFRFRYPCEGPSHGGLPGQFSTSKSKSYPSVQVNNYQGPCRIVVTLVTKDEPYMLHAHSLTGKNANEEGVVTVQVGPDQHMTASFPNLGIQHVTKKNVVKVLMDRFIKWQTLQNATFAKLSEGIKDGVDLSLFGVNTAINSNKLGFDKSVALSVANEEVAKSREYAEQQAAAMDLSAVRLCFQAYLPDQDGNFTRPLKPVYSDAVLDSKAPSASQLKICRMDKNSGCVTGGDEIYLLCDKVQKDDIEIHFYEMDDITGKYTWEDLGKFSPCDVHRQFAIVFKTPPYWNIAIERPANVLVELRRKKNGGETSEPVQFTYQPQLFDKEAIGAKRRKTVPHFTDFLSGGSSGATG

[3] = molecular target: T3, GST-Co-NF-kB (Capsaspora owczarzaki, UniProt F1ARL5 200-546)
T3 sequence: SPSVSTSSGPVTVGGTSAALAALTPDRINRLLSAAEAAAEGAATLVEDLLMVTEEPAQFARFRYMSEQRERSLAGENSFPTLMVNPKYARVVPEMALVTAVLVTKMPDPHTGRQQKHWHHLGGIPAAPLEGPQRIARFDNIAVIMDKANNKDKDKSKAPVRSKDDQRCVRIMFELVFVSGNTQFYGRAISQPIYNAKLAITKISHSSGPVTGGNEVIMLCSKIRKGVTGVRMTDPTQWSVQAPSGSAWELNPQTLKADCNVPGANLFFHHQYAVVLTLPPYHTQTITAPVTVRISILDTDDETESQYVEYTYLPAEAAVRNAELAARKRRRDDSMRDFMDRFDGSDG

[4] = molecular target: T4, GST-Dm-Relish (Drosophila melanogaster, UniProt Q94527 99-473)
T4 sequence: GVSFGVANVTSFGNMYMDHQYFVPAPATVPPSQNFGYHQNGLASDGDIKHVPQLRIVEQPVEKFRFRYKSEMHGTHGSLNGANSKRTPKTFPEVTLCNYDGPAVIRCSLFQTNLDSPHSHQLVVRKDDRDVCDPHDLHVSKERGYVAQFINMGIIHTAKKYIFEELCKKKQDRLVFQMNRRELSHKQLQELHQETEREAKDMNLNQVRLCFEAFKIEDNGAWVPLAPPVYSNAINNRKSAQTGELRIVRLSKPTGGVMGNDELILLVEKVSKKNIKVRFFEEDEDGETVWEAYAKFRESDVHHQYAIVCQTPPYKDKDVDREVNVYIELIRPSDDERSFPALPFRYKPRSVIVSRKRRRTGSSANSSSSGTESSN

[5] = molecular target: T5, GST-Aq-NF-kB (Amphimedon queenslandica, UniProt A9Y5G7 2-389)
T5 sequence: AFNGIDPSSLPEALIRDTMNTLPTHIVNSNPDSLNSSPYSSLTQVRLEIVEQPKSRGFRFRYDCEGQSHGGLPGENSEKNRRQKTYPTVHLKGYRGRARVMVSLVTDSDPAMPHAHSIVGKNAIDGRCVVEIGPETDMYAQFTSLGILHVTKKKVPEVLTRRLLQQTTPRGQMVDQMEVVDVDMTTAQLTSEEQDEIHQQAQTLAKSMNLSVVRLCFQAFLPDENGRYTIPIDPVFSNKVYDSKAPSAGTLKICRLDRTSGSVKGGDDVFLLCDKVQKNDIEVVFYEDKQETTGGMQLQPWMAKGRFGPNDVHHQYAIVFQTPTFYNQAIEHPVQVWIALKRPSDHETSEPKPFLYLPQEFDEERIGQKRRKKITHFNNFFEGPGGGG

[6] = molecular target: GST-Hu-p50 (Homo sapiens, UniProt P19838 7-356)
Chain of GST-Hu-p50 (P19838 7-356): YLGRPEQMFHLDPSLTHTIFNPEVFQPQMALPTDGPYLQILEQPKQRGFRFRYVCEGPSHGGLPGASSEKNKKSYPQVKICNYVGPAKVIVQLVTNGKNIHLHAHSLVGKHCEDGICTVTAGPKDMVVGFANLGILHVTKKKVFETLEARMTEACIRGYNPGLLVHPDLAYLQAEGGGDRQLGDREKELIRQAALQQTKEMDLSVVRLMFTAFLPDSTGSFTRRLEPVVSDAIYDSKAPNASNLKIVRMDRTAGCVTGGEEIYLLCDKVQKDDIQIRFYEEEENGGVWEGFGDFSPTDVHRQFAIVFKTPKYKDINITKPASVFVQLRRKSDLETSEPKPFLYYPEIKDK

Row | Sequence | binding signal [1] | binding signal [2] | binding signal [3] | binding signal [4] | binding signal [5] | binding signal [6]
1 | CCGATTAACATCAGGAAAGCCCCTGATGTTAATCGGGTCTTGATTCGCTTGACGCTGCTG | 7.03 z-score | 9.89 z-score | 1.05 z-score | 8.43 z-score | 9.59 z-score | 6.88 z-score
2 | CCGATTAACATCAGGCATACCCCTGATGTTAATCGGGTCTTGATTCGCTTGACGCTGCTG | 1.96 z-score | 1.5 z-score | 1.89 z-score | 1.3 z-score | 3.12 z-score | 1.59 z-score
3 | CCGATTAACATCAGGGGGAACACTGATGTTAATCGGGTCTTGATTCGCTTGACGCTGCTG | 6.57 z-score | 5.66 z-score | 8.64 z-score | 6.58 z-score | 5.54 z-score | 5.28 z-score
4 | CCGATTAACATCAGGAGTCCCCCTGATGTTAATCGGGTCTTGATTCGCTTGACGCTGCTG | 8.32 z-score | 6.17 z-score | 4.42 z-score | 8.71 z-score | 6.95 z-score | 5.55 z-score
5 | CCGATTAACATCAAACCCCCCCTTGATGTTAATCGGGTCTTGATTCGCTTGACGCTGCTG | 6.49 z-score | 4.97 z-score | 4.6 z-score | 7.14 z-score | 5.59 z-score | 5.38 z-score
6 | CCGATTAACATCAGGAACTCCCCTGATGTTAATCGGGTCTTGATTCGCTTGACGCTGCTG | 8.99 z-score | 7.4 z-score | 3.87 z-score | 7.91 z-score | 8.17 z-score | 5.57 z-score
7 | CCGATTAACATCAGGGGGAGCACTGATGTTAATCGGGTCTTGATTCGCTTGACGCTGCTG | 5.93 z-score | 3.91 z-score | 6.25 z-score | 7.14 z-score | 5.5 z-score | 4.89 z-score
8 | CCGATTAACATCAAAATGCCCCCTGATGTTAATCGGGTCTTGATTCGCTTGACGCTGCTG | 5.68 z-score | 5.66 z-score | 4.18 z-score | 5.29 z-score | 6.11 z-score | 5.37 z-score
9 | CCGATTAACATCAGGGGACCCCCTGATGTTAATCGGGTCTTGATTCGCTTGACGCTGCTG | 9.65 z-score | 6.03 z-score | 4.17 z-score | 10.7 z-score | 8.56 z-score | 5.4 z-score
10 | CCGATTAACATCAAAAATTCACCTGATGTTAATCGGGTCTTGATTCGCTTGACGCTGCTG | 1.56 z-score | 2.59 z-score | 1.24 z-score | 5.78 z-score | 2.74 z-score | 4 z-score
11 | CCGATTAACATCACATATCCCCCTGATGTTAATCGGGTCTTGATTCGCTTGACGCTGCTG | 6.5 z-score | 5.23 z-score | 5.73 z-score | 3.26 z-score | 4.79 z-score | 5.03 z-score
12 | CCGATTAACATCAAAAAACCCCGTGATGTTAATCGGGTCTTGATTCGCTTGACGCTGCTG | 7.4 z-score | 7.45 z-score | 3.92 z-score | 8.97 z-score | 7.03 z-score | 6.45 z-score
13 | CCGATTAACATCAGAATACCCCCTGATGTTAATCGGGTCTTGATTCGCTTGACGCTGCTG | 7.89 z-score | 5.69 z-score | 4.84 z-score | 5.26 z-score | 5.57 z-score | 5.27 z-score
14 | CCGATTAACATCAGATAACCCCCTGATGTTAATCGGGTCTTGATTCGCTTGACGCTGCTG | 7.2 z-score | 5.72 z-score | 2.43 z-score | 6.66 z-score | 6.11 z-score | 5.79 z-score
15 | CCGATTAACATCAAACAGTCCCCTGATGTTAATCGGGTCTTGATTCGCTTGACGCTGCTG | 5.58 z-score | 5.6 z-score | 2.54 z-score | 3.49 z-score | 5.66 z-score | 4.54 z-score
16 | CCGATTAACATCAAATACCCCCCTGATGTTAATCGGGTCTTGATTCGCTTGACGCTGCTG | 7.87 z-score | 5.54 z-score | 6.37 z-score | 6.76 z-score | 6.24 z-score | 5.42 z-score
17 | CCGATTAACATCAGGGTAATTTATGATGTTAATCGGGTCTTGATTCGCTTGACGCTGCTG | 4.07 z-score | 6.3 z-score | 3.64 z-score | 3.68 z-score | 6.31 z-score | 4.9 z-score

Row | Sequence | binding signal [1] | binding signal [2] | binding signal [3] | binding signal [4] | binding signal [5] | binding signal [6]
18 | CCGATTAACATCAAAAACCACCCTGATGTTAATCGGGTCTTGATTCGCTTGACGCTGCTG | 4.27 z-score | 3.46 z-score | 2.76 z-score | 7.76 z-score | 4.53 z-score | 5.64 z-score
19 | CCGATTAACATCAGGAGATCCCCTGATGTTAATCGGGTCTTGATTCGCTTGACGCTGCTG | 7.87 z-score | 8.09 z-score | 2.55 z-score | 8.66 z-score | 8.6 z-score | 5.88 z-score
20 | CCGATTAACATCAAGGAATTCCCTGATGTTAATCGGGTCTTGATTCGCTTGACGCTGCTG | 6.83 z-score | 7.7 z-score | 4.22 z-score | 8.03 z-score | 8.14 z-score | 5.07 z-score
21 | CCGATTAACATCAGGGGGTGGAATGATGTTAATCGGGTCTTGATTCGCTTGACGCTGCTG | 3.47 z-score | 3.19 z-score | 4.5 z-score | 2.66 z-score | 3.65 z-score | 4.42 z-score
22 | CCGATTAACATCAGGGGGGATACTGATGTTAATCGGGTCTTGATTCGCTTGACGCTGCTG | 6.78 z-score | 4.85 z-score | 6.57 z-score | 5.55 z-score | 4.94 z-score | 5.66 z-score
23 | CCGATTAACATCACGGGAACTCCTGATGTTAATCGGGTCTTGATTCGCTTGACGCTGCTG | 3.24 z-score | 2.3 z-score | 1.84 z-score | 6.49 z-score | 4.59 z-score | 1.48 z-score
24 | CCGATTAACATCAGGGGGTTATATGATGTTAATCGGGTCTTGATTCGCTTGACGCTGCTG | 6.77 z-score | 5.64 z-score | 3.18 z-score | 6.58 z-score | 6.3 z-score | 5.59 z-score
25 | CCGATTAACATCAGGGGGGAACATGATGTTAATCGGGTCTTGATTCGCTTGACGCTGCTG | 6.4 z-score | 4.35 z-score | 9.73 z-score | 4.25 z-score | 5.22 z-score | 5.4 z-score
26 | CCGATTAACATCAGGGATTTTTATGATGTTAATCGGGTCTTGATTCGCTTGACGCTGCTG | 5.66 z-score | 6.48 z-score | 1.77 z-score | 7.93 z-score | 6.66 z-score | 5.31 z-score
27 | CCGATTAACATCAAAGAGTCCCCTGATGTTAATCGGGTCTTGATTCGCTTGACGCTGCTG | 6.56 z-score | 6.17 z-score | 3.49 z-score | 6.3 z-score | 5.8 z-score | 5.88 z-score
28 | CCGATTAACATCACGGGGTTTTCTGATGTTAATCGGGTCTTGATTCGCTTGACGCTGCTG | 6.68 z-score | 6.13 z-score | 2.98 z-score | 8.05 z-score | 5.9 z-score | 5.61 z-score
29 | CCGATTAACATCAACACTCCCCCTGATGTTAATCGGGTCTTGATTCGCTTGACGCTGCTG | 5.32 z-score | 4.24 z-score | 5.26 z-score | 2.43 z-score | 4.25 z-score | 5.34 z-score
30 | CCGATTAACATCAGGGGGAACAATGATGTTAATCGGGTCTTGATTCGCTTGACGCTGCTG | 5.8 z-score | 5.75 z-score | 9.17 z-score | 3.62 z-score | 4.61 z-score | 5.11 z-score
31 | CCGATTAACATCAGGGGGGTTACTGATGTTAATCGGGTCTTGATTCGCTTGACGCTGCTG | 7.07 z-score | 4.42 z-score | 4.24 z-score | 8 z-score | 5.46 z-score | 5.29 z-score
32 | CCGATTAACATCAAAATTCCCGATGATGTTAATCGGGTCTTGATTCGCTTGACGCTGCTG | 4.37 z-score | 6.05 z-score | 4.55 z-score | 5.06 z-score | 4.93 z-score | 4.38 z-score
33 | CCGATTAACATCAGGGGGAGTACTGATGTTAATCGGGTCTTGATTCGCTTGACGCTGCTG | 6.52 z-score | 4.73 z-score | 5.82 z-score | 9.03 z-score | 6.58 z-score | 5.94 z-score
34 | CCGATTAACATCAGGGACTTTAATGATGTTAATCGGGTCTTGATTCGCTTGACGCTGCTG | 4.47 z-score | 5.92 z-score | 1.03 z-score | 5.04 z-score | 5.12 z-score | 5.02 z-score
